Here are results for four molecules from PubChem BioAssay.

Assay [1] in a line: optical density shifts of acrAB sulA E. coli – strain DRC41, OD650, 48 h, E. coli filamentation inducer project, primary screen (AID 1152).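 Further: E. coli MC1000 strain DRC41 lacking acrAB efflux pump and sulA.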 Particulars: higher = more signal, called active from +8 up or from −8 down.
Assay [2] can be described thus: probe aLefty1 binding on compound microarray – biochemical, small-molecule microarray, 635/667 nm fluorescence, primary screen (AID 1153).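 Further: score merges spot fluorescence with signal-to-noise ratio from the scanned slide images.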 The conditions noted are these: higher = more signal.
The nature of assay [3]: plasmodial surface anion channel blockers, osmotic lysis – cell-based, P. falciparum Indochina, OD700, 1 h, primary screen (AID 1154). The conditions noted are these: P. falciparum Indochina infected RBC osmotic lysis, higher = more signal, called active from +8 up or from −8 down.
Assay [4] can be described thus: plasmodial surface anion channel blockers, osmotic lysis – cell-based, P. falciparum Indochina, OD700, 2 h, primary screen (AID 1155).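 Further: lysis reports solute entry through the parasite surface anion channel PSAC.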 The conditions noted are these: P. falciparum Indochina infected erythrocytes, higher = more signal, called active from +8 up or from −8 down.
Assay [5] in a line: changes in parasitized red cell lysis, either direction – P. falciparum Indochina, OD700, 3 h, PSAC antagonist project, primary screen (AID 1156). The conditions noted are these: P. falciparum-infected erythrocytes, osmotic lysis, higher = more signal, called active from +8 up or from −8 down.
Assay [6] can be described thus: plasmodial surface anion channel blockers, osmotic lysis – cell-based, P. falciparum Indochina, OD700, 18 h, primary screen (AID 1157). Particulars: P. falciparum Indochina infected erythrocytes, osmotic lysis OD700, 18 h; higher = more signal, called active from +8 up or from −8 down.
Assay [7] is described as follows: S6 kinase pathway phospho-S6 level changes – cell-based, A549, cytoblot, luminescence, serum-stimulated, primary screen (AID 1158).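 Further: serum-stimulated A549 lung adenocarcinoma cells; signal is phosphorylated S6 detected by cytoblot immunostaining with HRP secondary.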 Particulars: 5 h, higher = more signal.
Assay [8] concerns the target NADPH oxidase 2 (Homo sapiens) (UniProt P04839). In words: compounds shifting NOX2 Amplex Red fluorescence – cell-based, HEK293-NOX2, PMA-stimulated, NOX inhibitor project, primary screen (AID 1159). Further: test concentration not given here. The conditions noted are these: 45 min, higher = more signal, called active from +8 up or from −8 down.
The target of assay [9] is NADPH oxidase 4 (Homo sapiens) (UniProt Q9NPH5). In words: compounds shifting NOX4 Amplex Red fluorescence – cell-based, HEK293-NOX4, tetracycline-induced, NOX inhibitor project, primary screen (AID 1160). Particulars: HEK293-NOX4, Amplex Red H2O2 fluorescence, 45 min; higher = more signal, called active from +8 up or from −8 down.
Sequence of NADPH oxidase 4 (Homo sapiens) (Q9NPH5 whole entry, looked up): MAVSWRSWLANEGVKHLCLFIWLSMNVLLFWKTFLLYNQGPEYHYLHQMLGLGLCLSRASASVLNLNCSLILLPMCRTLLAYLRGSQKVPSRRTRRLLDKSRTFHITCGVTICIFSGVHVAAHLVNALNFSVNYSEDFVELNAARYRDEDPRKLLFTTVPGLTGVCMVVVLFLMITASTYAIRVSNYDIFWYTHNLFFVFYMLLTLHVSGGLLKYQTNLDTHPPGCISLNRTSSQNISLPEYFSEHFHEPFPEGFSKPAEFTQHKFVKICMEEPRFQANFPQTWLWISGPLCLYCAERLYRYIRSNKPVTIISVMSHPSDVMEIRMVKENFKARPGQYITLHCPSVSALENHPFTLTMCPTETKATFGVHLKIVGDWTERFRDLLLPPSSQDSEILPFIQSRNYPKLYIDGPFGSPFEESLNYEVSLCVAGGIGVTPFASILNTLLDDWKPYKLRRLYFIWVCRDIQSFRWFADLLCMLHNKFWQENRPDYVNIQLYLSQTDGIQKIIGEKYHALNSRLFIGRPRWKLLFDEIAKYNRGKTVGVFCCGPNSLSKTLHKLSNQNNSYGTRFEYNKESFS
The target in assay [10] is NADPH oxidase 5 (Homo sapiens) (UniProt Q96PH1). In words: compounds shifting NOX5 Amplex Red fluorescence – cell-based, HEK293-NOX5, NOX inhibitor project, primary screen (AID 1161). Particulars: HEK293-NOX5, ionomycin, 45 min, higher = more signal.
Sequence of NADPH oxidase 5 (Homo sapiens) (Q96PH1 whole entry, looked up): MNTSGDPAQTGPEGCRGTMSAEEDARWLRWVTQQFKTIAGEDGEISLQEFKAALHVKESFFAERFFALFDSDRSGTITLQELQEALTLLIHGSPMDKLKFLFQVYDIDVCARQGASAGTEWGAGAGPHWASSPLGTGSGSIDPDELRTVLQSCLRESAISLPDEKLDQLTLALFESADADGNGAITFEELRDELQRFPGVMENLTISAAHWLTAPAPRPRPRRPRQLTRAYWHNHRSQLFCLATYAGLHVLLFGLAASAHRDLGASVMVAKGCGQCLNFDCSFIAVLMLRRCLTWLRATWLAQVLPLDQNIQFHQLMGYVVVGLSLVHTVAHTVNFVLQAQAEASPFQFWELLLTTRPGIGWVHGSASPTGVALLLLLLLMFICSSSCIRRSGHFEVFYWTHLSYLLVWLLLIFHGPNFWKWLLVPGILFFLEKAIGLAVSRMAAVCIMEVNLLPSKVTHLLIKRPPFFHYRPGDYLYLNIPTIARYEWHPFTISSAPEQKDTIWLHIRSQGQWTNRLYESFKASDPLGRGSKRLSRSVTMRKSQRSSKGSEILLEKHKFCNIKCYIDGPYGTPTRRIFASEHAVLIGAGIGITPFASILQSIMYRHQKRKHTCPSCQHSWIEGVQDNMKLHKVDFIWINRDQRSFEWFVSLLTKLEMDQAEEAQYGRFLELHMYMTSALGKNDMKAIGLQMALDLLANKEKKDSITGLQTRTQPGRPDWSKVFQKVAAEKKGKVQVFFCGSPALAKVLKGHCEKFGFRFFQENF
The nature of assay [11]: compound effects on lung adenocarcinoma cell viability – A549, calcein-AM fluorescence, 48 h, basal, profiling panel (AID 1162). Further: test concentration not given here. Particulars: higher = more signal.
The nature of assay [12]: compound effects on differentiated 3T3-L1 adipocyte viability – cell-based, 3T3-L1 adipocytes, calcein-AM fluorescence, 48 h, basal, profiling panel (AID 1163). Further: test concentration not given here. The conditions noted are these: 3T3-L1 adipocytes viability, higher = more signal.
Assay [13] can be described thus: compound effects on hepatocellular carcinoma cell viability – HepG2, calcein-AM fluorescence, 48 h, basal, profiling panel (AID 1164). Further: test concentration not given here. Particulars: higher = more signal.
The nature of assay [14]: compound effects on multiple myeloma cell viability – MM1S, calcein-AM fluorescence, 48 h, basal, profiling panel (AID 1165).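 Further: viability of MM1S multiple myeloma cells under basal unstimulated conditions; test concentration not given here.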 Particulars: higher = more signal.
Assay [15] can be described thus: calcein-AM signal in unstimulated myeloma cells – cell-based, calcein-AM fluorescence, 48 h, PK04 Diversity Set, profiling panel (AID 1166).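 Further: cells grown under basal conditions without added stimulus; test concentration not given here.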 Particulars: RPMI8226 myeloma viability, higher = more signal.
Assay [16] in a line: JC-1 mitochondrial signal, unstimulated HepG2 cells – cell-based, JC-1 fluorescence, 24 h, 100 nL compound, profiling panel (AID 1167). Further: test concentration not given here. The conditions noted are these: HepG2 mitochondrial potential, higher = more signal.
Assay [17] is described as follows: JC-1 mitochondrial signal, unstimulated adipocytes – cell-based, JC-1 fluorescence, 3T3-L1 adipocytes, 24 h, 100 nL compound, profiling panel (AID 1168). Further: test concentration not given here. Particulars: JC-1 mitochondrial fluorescence, higher = more signal, called active from +8 up or from −8 down.
Assay [18] can be described thus: JC-1 mitochondrial signal, unstimulated myeloma cells – cell-based, JC-1 fluorescence, RPMI8226, 24 h, 100 nL compound, profiling panel (AID 1169). Further: test concentration not given here. The conditions noted are these: JC-1 mitochondrial potential fluorescence, higher = more signal.
Assay [19] in a line: JC-1 mitochondrial signal, unstimulated MM1S myeloma – cell-based, JC-1 fluorescence, 24 h, 100 nL compound, profiling panel (AID 1170). Further: test concentration not given here. The conditions noted are these: MM1S mitochondrial potential, higher = more signal.
Assay [20] can be described thus: resazurin metabolic signal in A549 cells – cell-based, resazurin fluorescence, 24 h, PK04 Diversity Set, profiling panel (AID 1171). Further: test concentration not given here. The conditions noted are these: A549 viability, higher = more signal, called active from +8 up or from −8 down.

The source made the active and inactive calls.

Sequence of NADPH oxidase 2 (Homo sapiens) (P04839 whole entry, looked up): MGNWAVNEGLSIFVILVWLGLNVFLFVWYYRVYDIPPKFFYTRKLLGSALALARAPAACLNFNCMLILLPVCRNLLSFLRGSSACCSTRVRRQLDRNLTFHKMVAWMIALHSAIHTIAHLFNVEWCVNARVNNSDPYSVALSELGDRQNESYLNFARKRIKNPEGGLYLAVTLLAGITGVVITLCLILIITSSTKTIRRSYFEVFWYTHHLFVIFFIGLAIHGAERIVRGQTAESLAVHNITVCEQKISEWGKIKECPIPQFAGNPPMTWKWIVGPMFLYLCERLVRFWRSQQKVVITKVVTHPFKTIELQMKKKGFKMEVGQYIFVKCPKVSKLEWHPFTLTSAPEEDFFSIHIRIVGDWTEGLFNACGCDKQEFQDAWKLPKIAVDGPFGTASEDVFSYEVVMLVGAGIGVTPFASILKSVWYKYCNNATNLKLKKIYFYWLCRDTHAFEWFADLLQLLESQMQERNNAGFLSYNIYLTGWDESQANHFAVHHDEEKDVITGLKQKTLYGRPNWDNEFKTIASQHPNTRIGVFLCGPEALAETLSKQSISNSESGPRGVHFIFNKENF

With `CN(C)CCCN1C(=O)[C@@]2(c3ccc([N+](=O)[O-])cc3)CC(=O)N(CC34CC5CC(CC(C5)C3)C4)[C@@H]2c2ccc(CO)cc21`, the z-score in assay [1] was 0.388 (inactive); in assay [3] it was 2.1 (inactive); in assay [4] it was -0.451 (inactive); in assay [5], 1.27 (inactive); in assay [6], -0.405 (inactive); in assay [7], 0.299. Moreover, the z-score was -2.29 (inactive) in [8]; -0.0839 (inactive) in assay [9]; 1.56 in [10]; 2.86 in [11]; 0.338 in assay [12]; 0.28 in assay [13]. The z-score was -0.18 in assay [14]; 0.621 in assay [15]; 0.474 in assay [16]; 1.38 (inactive) in [17]; -0.0069 in [18]; 0.41 in [19]. Further, the z-score in [20] was -0.928 (inactive). Further, the composite z-score in [2] was -0.0662.

Consider `COc1ccc(NN2C(C(O)c3ccco3)C=CC3C(=O)N(C4CCCCC4)C(=O)C32)cc1` (stereo not given), for which the z-score in [1] was -0.636 (inactive); in assay [3], 2.54 (inactive); in [4] it was 0.143 (inactive); in assay [5], 0.546 (inactive); in assay [6], 0.0933 (inactive); in assay [7], -0.686. Besides, the z-score in assay [8] is -0.19 (inactive); in assay [9], -0.842 (inactive); in assay [10], -1.1; in assay [11] it was -0.181; in [12], -0.637; in [13], 1.37. The z-score in [14] is 0.739; in assay [15], -0.023; in assay [16], 0.526; in assay [17] it was -1.23 (inactive); in assay [18], 0.23; in assay [19] it was -1.23. In assay [20], the z-score is 0.405 (inactive). The composite z-score in [2] was found to be 0.364.

Consider `C=CCC(OC(C)=O)[C@@H]1[C@@H](N(Cc2cc3ccccc3o2)C(=O)Cc2ccc(F)cc2)c2cc(OCCCO)ccc2N1C(=O)c1ccc2ccccc2n1` (stereo not given in full), for which the z-score in assay [1] was -0.548 (inactive); in [3], 1.05 (inactive); in [4], 0.213 (inactive); in assay [5] it was -0.627 (inactive); in assay [6] it was -0.0096 (inactive); in assay [7], -0.53. Also, the z-score in assay [8] was 0.259 (inactive); in assay [9] it was 0.642 (inactive); in [10], 1.28; in [11], -0.153; in [12] it was 1.2; in assay [13], 1.09. Further, the z-score in assay [14] is 0.466; in [15], -0.553; in assay [16], 1.72; in [17], -0.528 (inactive); in assay [18] it was -0.131; in [19], 0.288. For the same molecule, the z-score in assay [20] is 0.642 (inactive). In assay [2], the composite z-score was -0.0984.

For the molecule `C=C(CCCC)/C(=C/C[C@@H](OC(C)=O)c1ccc(CO)o1)c1cc(C(=O)OC)ccc1OC`, the z-score in assay [1] is -0.132 (inactive); in assay [3], 9.64 (active); in assay [4], 0.938 (inactive); in assay [5], 1.3 (inactive); in assay [6], 0.553 (inactive); in [7] it was 0.476. Also, the z-score was 0.615 (inactive) in assay [8]; -0.832 (inactive) in assay [9]; -1.18 in assay [10]; 0.813 in [11]; -0.504 in assay [12]; 0.882 in assay [13]. Further, the z-score in assay [14] is -1.81; in assay [15] it was -0.564; in [16], 0.152; in assay [17] it was -0.573 (inactive); in [18], 0.507; in [19], -1.36. Further, the z-score in assay [20] was 0.111 (inactive). The composite z-score in assay [2] was -0.0011.
